Shiga inhibitor: inhibitors of Shiga toxin in Vero cells; Vero cells, Shiga toxin protein synthesis inhibition reporter; inhibition, % at 38.7 µM; hit rate 9.2% among 290,000; AID 2315; in the data active = inhibition mostly above about 28%, no sharp cut-off; inactive = mostly below about 43%; also: 0% is about no effect
Cycloheximide cs: counter-screen hit for Shiga toxin inhibitors, cycloheximide; cell reporter, cycloheximide protein synthesis inhibition counterscreen; max response, %; hit rate 12% among 300,000; AID 2314; in the data active = max response mostly above about 13%, no sharp cut-off; inactive = mostly below about 14%; also: read at 38.3 µM for the half of the compounds with a filed dose; 0% is about no effect
FBPA Giardia inh: Giardia lamblia aldolase inhibition. hit rate 0.71% among 290,000. Potency, µM (highest dose often 59.6 µM), for inactives: at the top dose activity, negative = inhibition, actives largely listed as inhibitors. AID 2451. A8B2U2. purified Giardia FBPA; also: potency is read from the fitted curve at half-maximal effect; % is scaled to controls: 0 for no effect and ±100 for the full control effect; nearly all actives have a fitted effect of over 55% in size
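40 nM FBPA preincubated 10 min at RT with compound (up to 57.5 uM final), then substrate plus GAPDH/TPI/NAD/arsenate coupling and diaphorase/resazurin added. Fluorescence read after 20 min at RT, 525/598 nm.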
LmPK inhibitor: LmPK (Leishmania mexicana) enzyme inhibition | Q27686 | purified LmPK, Kinase-Glo ATP luminescence, 1 h | Potency, µM (series often up to 57.5 µM), without a hit: at the highest dose activity change, negative = inhibition, hits mostly inhibitors | hit rate 0.37% among 290,000 | AID 1721; also: potency is read from the fitted curve at half-maximal effect; % is scaled to controls: 0 for no effect and ±100 for the full control effect
Target sequence (Q27686 whole entry, looked up): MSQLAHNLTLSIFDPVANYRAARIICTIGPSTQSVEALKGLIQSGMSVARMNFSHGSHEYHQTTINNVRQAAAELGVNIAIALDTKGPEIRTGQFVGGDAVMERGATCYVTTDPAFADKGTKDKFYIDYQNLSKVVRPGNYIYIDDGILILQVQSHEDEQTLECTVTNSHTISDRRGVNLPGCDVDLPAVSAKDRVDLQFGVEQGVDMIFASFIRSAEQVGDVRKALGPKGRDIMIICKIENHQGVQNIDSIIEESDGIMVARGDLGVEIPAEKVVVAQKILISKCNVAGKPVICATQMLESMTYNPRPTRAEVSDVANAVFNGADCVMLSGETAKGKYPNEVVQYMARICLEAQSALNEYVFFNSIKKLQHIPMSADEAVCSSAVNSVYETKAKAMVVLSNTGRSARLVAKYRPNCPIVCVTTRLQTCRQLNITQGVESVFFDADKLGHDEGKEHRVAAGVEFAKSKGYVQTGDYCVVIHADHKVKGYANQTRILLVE
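Kinase-Glo luminescence read after 1 h RT reaction of 0.1 nM LmPK with 0.5 mM PEP and 0.1 mM ADP. Activity scaled between uninhibited and enzyme-free controls.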
NS1 inh: blocks influenza NS1 protein function. hit rate 0.4% among 270,000. Potency, µM (doses to about 46.1 µM), inactives show at the top dose activity, positive = more growth; calls by dose curve; also: potency is read from the fitted curve at half-maximal effect; actives are rising curves; nearly all actives have a fitted effect of over 50% in size
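S. cerevisiae expressing influenza A NS1, grown in glucose, washed, then diluted 1:100 into pH 6.0 -URA galactose medium with 23 nl compound. Growth recovery read as OD600; NS1-free strain serves as control.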
Numbers without * were called inactive; i = inactive; ? = inconclusive; . = no result given; [ ] = dose if it differs, or a comment. Hits are enriched below; roughly 14% of the tested compounds scored in any of these assays. Unless noted, calls follow the shape of the dose curve; as a rule, active = well fitted curve in the direction sought with a large enough effect; inconclusive = small, poorly fitted or top-dose-only effect, or another doubt; inactive = no such curve, though single readings can be large; an effect the other way counts as inactive or inconclusive.

SMILES	Shiga inhibitor	Cycloheximide cs	FBPA Giardia inh	LmPK inhibitor	NS1 inh
CCOC(=O)c1ccc(NC(=O)C2C3CCCCC32)cc1 (stereo unspecified)	103*	43*	2%	-4%	-11%
CCOC(=O)c1sc(NC(=O)C(OC(C)=O)c2ccccc2)nc1C (stereo unspecified)	39*	25*	-6%	7%	-7%
NC(=O)c1ccccc1-c1nc(-c2ccccc2)no1	95*	44*	-1%	-11%	-15%
O=C(Nc1ccc(Cl)cc1)c1cc(Br)ccc1OCC(=O)N1CCOCC1	-33	9	.	-10%	8%
O=C(NCC1CCCO1)c1ccc2c(=O)n(Cc3cccc(Br)c3)c(=S)[nH]c2c1 (stereo unspecified)	3	6	-1%	0%	.
CSc1nsc(SCC(=O)Nc2ccc(O)c(C(=O)O)c2)n1	29	-3	-1%	-2%	2%
CCOC(=O)c1ccc(NC(=O)c2ccccc2)cc1	81*	49*	-3%	-3%	-73%
CSc1ccccc1NC(=O)C1CC(c2c(F)cccc2Cl)=NO1 (stereo unspecified)	42*	30*	6%	0%	-1%
Cc1cc(C(=O)NNS(=O)(=O)c2cccc(Cl)c2)nn1C(C)(C)C	19	-2	-1%	0%	0%
COC(=O)c1cccc(Nc2ncnc3sccc23)c1	33	12	-10%	2%	.
Cc1cc(-c2ccc(Cl)s2)n[nH]1	82*	29*	3%	2%	15%
NC1=C2NC=N[C@@H]2N(C/C=C\c2ccccc2)C=N1	.	.	.	.	-4%
CCOc1cccc2cc(C(=O)NCc3ccc(Cl)cc3)c(=N)oc12	39	5	-9%	7%	18%
Cc1nc2cc(C(=O)O)ccc2s1	133*	44*	4%	-3%	-5%
CCN(CC)c1ccc(/C=N/NC(=O)c2cc(C)nc3ccccc23)cc1	15	10	0%	1%	-4%
CCCc1cc(C(=O)NCc2ccco2)no1	72*	15*	-2%	3%	-16%
Cc1ccc(-c2c(C)cc3oc(=O)cc(-c4ccccc4)c3c2C)cc1	i	16	5%[89.2 µM]	.	.
N#C/C(=C\c1ccc2c(c1)OCCO2)C(=O)Nc1nccs1	94*	27	10%	-3%	-21%
Cc1cc(C(=O)NCC(=O)OCC(=O)NCCc2ccccc2)ccc1[N+](=O)[O-]	20	-3	3%	0%	-3%
Cc1ccc(NC(=S)NCc2ccc3c(c2)OCO3)cc1C	-7	13	-3%	2%	-40%
COC(=O)CC1C(C)(C)C2(O)OC34CC2C(=O)[C@@]1(C)C3CC[C@]1(C)C4=CC(=O)OC1c1ccoc1 (stereo partly specified)	.	.	-3%	.	.
O=C(O)c1cccc(N/N=C/c2ccc(OC(F)(F)F)cc2)c1	138*	77*	9%	-3%	2%
CCOc1cc(/C=N/N=C/c2ccc(O)c(OCC)c2)ccc1O	21	11	11%	0%	3%
Cc1ccc(Cl)cc1NC(=O)N(C)CCO	1	-3	-1%	5%	0%
CC(=O)c1ccc2c3c(cccc13)C(=O)N(CCc1ccccc1)C2=O	49*	32*	-5%	6%	?
SMILES	Shiga inhibitor	Cycloheximide cs	FBPA Giardia inh	LmPK inhibitor	NS1 inh
Cc1ccccc1NC(=O)c1ccc2ccccc2c1	92*	30*	16%	1%	-16%
C=CCn1c(-c2cc3c(s2)CCC(CC)C3)n[nH]c1=S (stereo unspecified)	36	24*	11%	-5%	.
CCOc1ccc(NCc2cc3cc(OC)ccc3[nH]c2=O)cc1	22	-1	?	-4%	-2%
Cc1oc(-c2ccccc2Cl)nc1CS(=O)CC(=O)NC1CC1 (stereo unspecified)	15	0	.	-1%	20%
CCC(C)C(NC(N)=O)C(=O)Nc1ccc(OCc2ccccc2)cc1 (stereo unspecified)	26*	22*	9%	-2%	-10%
O=C(NCc1ccccc1)N1CCNCC1	.	-1	?	5%	-3%
O=C(CSc1ccc2c(c1)OCCO2)Nc1ccc(Br)cn1	-5	9	.	-2%	-22%
CN(C)C=NC(=O)c1cc(C(=O)c2ccccc2Cl)c[nH]1	13	0	-2%	0%	3%
O=C(Nc1cccc([N+](=O)[O-])c1)NC1CCCCCCC1	81*	32*	.	0%	-98%

Screening results (PubChem)
